This is an account of results in paper PMC12136788.

Where a chain is given by its changes, count along the chain named. In all, about 24,000 sequences were measured (“enrichment r”: median about 0.99, highest 2% from about 3.7 on). Only a selection was taken, and the highest values are over-represented in it overall.

The labels stand for the following.
T1: UNK ZnF1-3 (human, UniProt Q9C0B0 31-174)
T1 sequence: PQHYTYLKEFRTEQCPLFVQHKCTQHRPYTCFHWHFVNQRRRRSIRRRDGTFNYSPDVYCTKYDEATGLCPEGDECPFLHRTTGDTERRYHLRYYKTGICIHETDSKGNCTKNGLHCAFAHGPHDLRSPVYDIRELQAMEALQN

B1: chr12:98991669:98991670:+_ENSG00000075415_ENST00000552981|hu_mus|motif|central (ssRNA)
RNA: GGGAGUUCUACAGUCCGACGAUCGAAUCCAUUAAAUAUGCCUUUGUACUUCUGAGGGUCCACCUGCAUGCGGCACUUUACGGAGUCCAGGGGAACAACAGCAGUGUGUGUCAGCCCACAACUUAAGACCCCACCAAAGCCACACAACAGAGGAUUGAGCAUCA
B2: chr4:115894766:115894767:+_ENSMUSG00000028698_ENSMUST00000030464|mus_hu|mus_mus_mus_hu_True|1_98 (ssRNA)
RNA: GGGAGUUCUACAGUCCGACGAUCUUCCACACGGAAAGUACUUGGGGGUUUUCCAACGGCCAGUACCAGUCCGGCCAAACUACCCGAACAGGGUCCUCCCCCUCUCUCCUACAGAACACAACAAAAUGCCCCCGAACCCCGAACCAACAGAGGAUUGAGCAUCA
B3: chr2:69705335:69705336:+_ENSMUSG00000068882_ENSMUST00000090852|mus_mus|FALSE|FALSE (ssRNA)
RNA: GGGAGUUCUACAGUCCGACGAUCUUGGCCUUUAUCGUCUAGCCAUUCUUUUAUAUCAUCAAGGGUGGCGUCAGUUGGGAAACCUUUAAUAUAAACAGAUCUGUUUUUUACAUCAUUCUUAUACUCAUCCGUCACUUCAGGGAGCAACAGAGGAUUGAGCAUCA
B4: chr12:48362563:48362564:+_ENSG00000134291_ENST00000256686|hu_hu|hu_hu_hu_mus_False|98_108 (ssRNA)
RNA: GGGAGUUCUACAGUCCGACGAUCUCCGAAGGGUGAAUCAAGCCCCACUUGCGGGGGAAACUGUAAUCACUUUGUAUGGGGAAGGAAAAGAAACGCCAAAAACUUUCCAAAAAGCGGGGGUGGGGUGAGGCGGGAGGGGGAGGUCAACAGAGGAUUGAGCAUCA
B5: chr8:122087627:122087628:-_ENSMUSG00000034189_ENSMUST00000036049|mus_mus|motif|central (ssRNA)
RNA: GGGAGUUCUACAGUCCGACGAUCGCAUUAAAGGCGUGAGCCCCCACGCCCAGCCUGAGGAACAUCUUGAAAGCCAAUACGGUAAUCAGUCACCUGUAAAAGGAAAACAGGUGACUUCUCAAAAAAAAAAAAAAAAGAAAGAAACAACAGAGGAUUGAGCAUCA
B6: chr8:124405102:124405103:-_ENSMUSG00000040010_ENSMUST00000045557|mus_mus|motif|central (ssRNA)
RNA: GGGAGUUCUACAGUCCGACGAUCCCCAAAAAAACAAAAAGCCUCACAAAACAGCAGACCUCUGUACCCCCCCCCCAGUCGGAUGUAACAGGCUAGCCAUUAAUACAAUAGUAAAAGACAUUAUAACCACAGCACUAUCUCAGGCAACAGAGGAUUGAGCAUCA
B7: chr8:122087627:122087628:-_ENSMUSG00000034189_ENSMUST00000036049|mus_mus|FALSE|FALSE (ssRNA)
RNA: B5 RNA with G80U, G81A
B8: chr13:41369856:41369857:+_ENSMUSG00000091264_ENSMUST00000165561|mus_hu|FALSE|FALSE (ssRNA)
RNA: GGGAGUUCUACAGUCCGACGAUCGCACUUCAUUCUUGUACAAAGCAGGUAACACUAAACAGGAAGGUUGUUUAAUUCACAUCUCUUCUCCCUGGUAAACACUCAGCCCAGAGUUCAGUUGAGACAAACACGGAAACCUGGCAACAACAGAGGAUUGAGCAUCA
B9: chr1:23884524:23884525:-_ENSG00000117318_ENST00000374561|perfect_dup|FALSE|FALSE (ssRNA)
RNA: GGGAGUUCUACAGUCCGACGAUCUUUAAUAUACAUCGCAUUGUUACAGAAAGUCACCUUCCUGUAAAAAAGGUACAAAACCUAUAUACUCUAUUAUAGAGUUCAUAAAUCAGGGCAACAGAACCUUUCUCCAAGGAGACCAGACAACAGAGGAUUGAGCAUCA
B10: 107960272_107965159_2041_CDS_ENSG00000166266_ENST00000393094|human|control|control (ssRNA)
RNA: GGGAGUUCUACAGUCCGACGAUCUCUAGCAAGCUUGUUUACAUAAUCCGCUGGCAUACCAACUUCUCUUAGCCACUCUACCAUGUUUUCUUCAAUUUCACUAUCGGCAGAGAUGUCUAAUAUAAGACGUCGUGUCAAAUGAGCCAACAGAGGAUUGAGCAUCA
B11: chr1:95363480:95363481:-_ENSG00000117519_ENST00000538964|hu_mus|FALSE|FALSE (ssRNA)
RNA: GGGAGUUCUACAGUCCGACGAUCCGUGCCCUGGCUUCCGUUGUGAAUGACAGGUUCUGUGGGUGCGGCACAGUACUUGGGGUCAUAUACUUGCCGCCCAAGCCCAUACACGCUCAUUCCUUUCUGGGAAGCAACUUUGUUGGUCAACAGAGGAUUGAGCAUCA
B12: chr12:48362563:48362564:+_ENSG00000134291_ENST00000256686|hu_hu|hu_hu_hu_mus_False|58_98 (ssRNA)
RNA: GGGAGUUCUACAGUCCGACGAUCUCCGUCAAGCCCUUCAAGCCCCACUUGCGGGGGAAACUGUAAUCACUUUGUAUUUCUAAAAAAAAGAAACGCCAAAAACUUUCCAAAAAGCGGGGGUGGGGUGAGGCGGGAGGGGGAGGUCAACAGAGGAUUGAGCAUCA
B13: chr8:59070621:59070622:+_ENSMUSG00000038206_ENSMUST00000040218|mus_mus|motif|central (ssRNA)
RNA: GGGAGUUCUACAGUCCGACGAUCAAACAUGAUGAGCAAAUUAAGAAAAGUUCUGUAAAAUUAGUUAGUUCUGAGAUUUCGGAACGGGAAAACAGUGAAACAAAAAAGGGGGGGUGCAGUCAAGCUGGAUUUUACACACAGGCUCAACAGAGGAUUGAGCAUCA
B14: chr5:136386016:136386017:-_ENSMUSG00000051391_ENSMUST00000055808|mus_mus|motif|central (ssRNA)
RNA: GGGAGUUCUACAGUCCGACGAUCGGGGGUAUUUAACGGUUUCUGUUUUUGUGAUGGGCUGACCUUAAGGGUAAAGAAGAACGGAAAAAAAAAGUAUCCCCCGCAGCCCCCUCCCAAACACCCAUCAACCAAAACGGAACAGGGCAACAGAGGAUUGAGCAUCA
B15: chr1:186721242:186721243:-_ENSMUSG00000026620_ENSMUST00000027929|mus_mus|FALSE|FALSE (ssRNA)
RNA: GGGAGUUCUACAGUCCGACGAUCAUAAUGAGUAUUAAAAAGAUGUGCCUUUUCUAGUGGCUUUACGUCGCAUACGUCACUAAUUAUGAAAGAAGGCAAAUGACCAGUUACAAAGCUCCACAUGACUGGAAUAAUGAUGUGGAACAACAGAGGAUUGAGCAUCA
B16: chr1:169302553:169302554:-_ENSMUSG00000026688_ENSMUST00000028005|mus_mus|FALSE|FALSE (ssRNA)
RNA: GGGAGUUCUACAGUCCGACGAUCAUGCAGGCAGGAGCUUUAGGUAUGAGGCUGAUGCCAGAUAAGUUUUUAUUAUAUUAAAAAAAAAAAAAAAACCAGUGCAACUGGAAAUCAGGGUGAGUCGCUGGAGGUGAGUGAGAGUCGCAACAGAGGAUUGAGCAUCA
B17: 60821080_60823165_1073_3pUTR_ENSMUSG00000021559_ENSMUST00000077453|mouse|control|control (ssRNA)
RNA: GGGAGUUCUACAGUCCGACGAUCUUCGACUAAGUGCUUGUUGGGUGUCUUUAGGCUUGAUCCAGGGGUGCUGCAAACUGUCCUGGAUUGUCAUCCUCUUCUUUGGAUCCUUGACCAGCAGUCUUCUGAUGAAAUCUUUGGCAACAACAGAGGAUUGAGCAUCA
B18: 219445452_219447802_500_3pUTR_ENSG00000144580_ENST00000542068|human|control|control (ssRNA)
RNA: GGGAGUUCUACAGUCCGACGAUCCUGGAUGUGAUGCUACACAUUGCAGUAAUGCCAGAGCAUUGCAAACUCUGUUAGACUGGUGUGCUGUCAAGGUGGGUGGGUUGAUAGAUGGAUAAAUAUUUACAAUUUCCUGUAAAAGUGCAACAGAGGAUUGAGCAUCA
B19: chr8:59070621:59070622:+_ENSMUSG00000038206_ENSMUST00000040218|mus_mus|FALSE|FALSE (ssRNA)
RNA: B13 RNA with G80U, G81A, G85U, G86A
B20: chr16:94690093:94690094:+_ENSMUSG00000040785_ENSMUST00000117648|mus_hu|mus_mus_mus_hu_True|8_88 (ssRNA)
RNA: GGGAGUUCUACAGUCCGACGAUCGGGCUGGGAUGACGGACACACAGAUCUUCCCAGAGGGGGAAAAAGUCUUAGUCGAUACUAAUUAAAAAGUGUUAAUGAUUUUUGAAAAUCAGAUUACAUCUAUUUGAAUCAUAAAGCAAACAACAGAGGAUUGAGCAUCA
B21: chr7:141441981:141441982:+_ENSG00000106028_ENST00000265304|hu_mus|hu_hu_hu_mus_False|1_8 (ssRNA)
RNA: GGGAGUUCUACAGUCCGACGAUCCUCAUGUCUUACAAACUGACGAAAUACCUGUAACACAGGUCUUCGAAACAUGGCUUCUGUUUUUCUUACAACCUAAUCUUUAGGCUUUUCCUAAAGGAAAGAAUAACCCGAGCAGCCCAGCAACAGAGGAUUGAGCAUCA
B22: chr11:46405157:46405158:+_ENSG00000110492_ENST00000395566|hu_hu|hu_hu_hu_mus_False|8_78 (ssRNA)
RNA: GGGAGUUCUACAGUCCGACGAUCCCCUCCCCACUUUGGGCACUUGGUGUGGGCGUGAAGGCAGGGCCGUGAUUGACAGAGCUGACAGGAAGACAAAAGGCACUGGUGGGUUAUAUCUUGGGCCUGUGAGAGGGAGGGGCUCCGCAACAGAGGAUUGAGCAUCA

For this test, the target named is T1, UNK ZnF1-3. The test is described as follows: nsRBNS (natural sequence RNA bind-n-seq); RBNS binding buffer (assumed for nsRBNS): 25 mM Tris pH 7.5, 150 mM KCl, 3 mM MgCl2, 0.01% Triton X-100, 500 ug/ml BSA, 20 U/ml SUPERase-In, 4 C; UNK is unkempt and MSI1 is Musashi-1; names of the RNAs are library labels; protein concentration not given here; high values mean tight binding.
As to B1, the binding signal was 1.12 enrichment R.
B2 yielded a binding signal of 1.29 enrichment R.
The value for B3 was 1.08 enrichment R; that for B4 was 1.98 enrichment R.
For B5 the value was 4.56 enrichment R.
Consider B6, for which the binding signal was 2.38 enrichment R.
For B7 the value was 5.88 enrichment R.
For B8 the value was 1.42 enrichment R; for B9, 0.848 enrichment R.
The value for B10 was 0.643 enrichment R; that for B11 was 0.529 enrichment R.
On to B12, for which the binding signal came to 1.56 enrichment R.
The value for B13 was 9.45 enrichment R; that for B14 was 0.928 enrichment R; that for B15 was 0.52 enrichment R.
Regarding B16, the binding signal amounted to 7.4 enrichment R.
The value for B17 was 0.466 enrichment R.
For B18 the value was 1.19 enrichment R; for B19, 7.52 enrichment R.
On to B20, for which the binding signal was determined as 1.05 enrichment R.
For B21 the value was 0.751 enrichment R; for B22, 2.15 enrichment R.
